Measurements taken from PubChem BioAssay AID488857 (Sanford-Burnham Center for Chemical Genomics, 2010).
The campaign covered roughly 1,400 compounds. About 560 (40%) were called active. So high a share suggests a set chosen from earlier hits. Some of the results follow. Unmarked numbers belong to inactive results.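 How the source made its calls: active means mean inhibition over duplicate tests at 10 µM above 50%; inactive means the rest.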

Assay: ASC/caspase-1 reporter retest in S. cerevisiae at one dose, specificity check for NALP1 project (AID 488857)
Details: S. cerevisiae ASC/Caspase-1, beta-galactosidase luminescence, 24 h; at 10 µM; stronger effect = higher value

Q: With `O=C(Cc1cccs1)Nc1nc(-c2ccc(F)cc2F)cs1` as the compound, how does the inhibition read?
A: 74.7% (active)

Q: With `O=C(Nc1ccc2nc3n(c(=O)c2c1)CCCC3)c1cc([N+](=O)[O-])ccc1F` as the compound, how does the inhibition read?
A: 79.8% (active)

Q: Which inhibition does the source give for `C=C(C)C1CC=C(C)/C(=N/NC(=O)c2ccoc2C)C1` (stereo not given) here?
A: 36.6%

Q: For `Cn1c2c(c(=O)n(C)c1=O)C(NC(=O)C(C)(C)C)(C(F)(F)F)C(=O)N2` (stereo not given), which inhibition is on record?
A: 40.1%

Q: For `Cc1ccc(CN2CCN(/N=C/c3ccc(C(F)(F)F)cc3)CC2)c(C)c1`, which inhibition is on record?
A: 50.5% (active)

Q: With `O=C(c1cccc(F)c1)N1CCN(c2cc(N3CCCCC3)c(F)cc2[N+](=O)[O-])CC1` as the compound, how does the inhibition read?
A: 49.4%

Q: Which inhibition does the source give for `O=C(CCSCc1cccc(Cl)c1)NCCc1ccccc1` here?
A: 64.2% (active)

Q: Which inhibition does the source give for `O=C(O)c1ccc(S(=O)(=O)/N=C2\C=C(Nc3ccccc3F)C(=O)c3ccccc32)cc1` here?
A: 100% (active)

Q: For `c1ccc2[nH]c3cc4ncnc4cc3nc2c1`, which inhibition is on record?
A: 46.6%

Q: With `CC(=O)Nc1ccc(C(=O)CSc2nnc(Cc3ccccc3)o2)cc1` as the compound, how does the inhibition read?
A: 24.2%

Q: Which inhibition does the source give for `CC(=O)NS(=O)(=O)c1ccc(NC(=O)CSc2ccccc2)cc1` here?
A: 18.9%

Q: With `O=C(c1ccc(Br)s1)N1CCN(C/C=C/c2ccccc2)CC1` as the compound, how does the inhibition read?
A: 55.4% (active)

Q: With `CC(C)(C)c1cc2cccnc2n1Cc1cccc(Cl)c1` as the compound, how does the inhibition read?
A: 52.5% (active)

Q: For `CCCOc1ccc(C(=O)c2nc3c(n2O)CCCCC3)cc1`, which inhibition is on record?
A: 52% (active)

Q: Which inhibition does the source give for `O=C(/C=C/c1cccc([N+](=O)[O-])c1)c1ccco1` here?
A: 36%

Q: With `CN(C)S(=O)(=O)c1ccc(N2CCCC2)c(C(=O)Nc2nc3ccccc3s2)c1` as the compound, how does the inhibition read?
A: 42.1%

Q: With `O=C1c2ccccc2-c2cccc(NS(=O)(=O)c3ccc(C(F)(F)F)cc3)c21` as the compound, how does the inhibition read?
A: 36.2%

Q: For `O=C(CON=C1c2ccccc2-c2ccccc21)NC12CC3CC(CC(C3)C1)C2`, which inhibition is on record?
A: 33%

Q: For `CCCCCCOc1ccc(N2C(=O)CC(N3CCC(C(=O)OCC)CC3)C2=O)cc1` (stereo not given), which inhibition is on record?
A: 45.4%

Q: For `c1ccc(COc2ccc(OCCN3CCCCC3)cc2)cc1`, which inhibition is on record?
A: 39.1%

Q: For `CS(=O)(=O)N1CCC(C(=O)Nc2ccc3c(c2)OCO3)CC1`, which inhibition is on record?
A: 19.4%

Q: Which inhibition does the source give for `CSc1ccc2c(c1)N(CCC1CCCCN1C)c1ccccc1S2` (stereo not given) here?
A: 81.8% (active)

Q: With `Cc1cc2ncn(/N=C/c3ccc([N+](=O)[O-])s3)c2cc1C` as the compound, how does the inhibition read?
A: 67.8% (active)

Q: With `Cc1cccc(N2C(=O)CC(Sc3ccccc3C(=O)O)C2=O)c1` (stereo not given) as the compound, how does the inhibition read?
A: 49.3%

Q: With `COc1cccc(CN2CCC(C(=O)N3CCN(c4ccccc4F)CC3)CC2)c1OC` as the compound, how does the inhibition read?
A: 32.3%

Q: With `Cc1ccc(NC2(C#N)C(=O)Nc3ccccc32)cc1` (stereo not given) as the compound, how does the inhibition read?
A: 38.2%

Q: With `COc1cccc(CNC(=O)CSc2ccc(-c3ccncc3)nn2)c1` as the compound, how does the inhibition read?
A: 27.2%

Q: With `O=C(OC1CCOC1=O)c1cc(-c2ccc(Br)cc2)nc2ccccc12` (stereo not given) as the compound, how does the inhibition read?
A: 46.6%

Q: Which inhibition does the source give for `CCN(C(=O)COC(=O)c1cccnc1Nc1cccc(C(F)(F)F)c1)C1CCS(=O)(=O)C1` (stereo not given) here?
A: 29.9%

Q: Which inhibition does the source give for `CNc1ccc(/C=C/C(=O)c2ccc3c(c2)OCCO3)cc1[N+](=O)[O-]` here?
A: 66.7% (active)

Q: Which inhibition does the source give for `N#Cc1ccc(-c2ccc(Cl)cc2)nc1SCC(=O)c1cccc(Cl)c1` here?
A: 25.2%

Q: For `Cc1c(-c2nc(N)nc(Nc3ccccc3)n2)oc2ccccc12`, which inhibition is on record?
A: 45.6%

Q: With `Cc1ccc(NC(=O)CN(C)C(=O)COc2cccc3cccnc23)cc1` as the compound, how does the inhibition read?
A: 21.4%

Q: With `CCOC(=O)C1=NN(C(=O)c2ccc(C)cc2)C(O)(c2ccc(Cl)cc2)C1` (stereo not given) as the compound, how does the inhibition read?
A: 50.6% (active)

Q: For `COC(=O)C1=C(C)NC(C)=C(C(=O)OC)C1c1ccc(OC(=O)c2oc3ccccc3c2C)c(OC)c1`, which inhibition is on record?
A: 25.6%

Q: For `CC(NC(=O)/C(C#N)=C/c1ccc(Cl)c([N+](=O)[O-])c1)c1ccccc1` (stereo not given), which inhibition is on record?
A: 62.2% (active)

Q: For `CSc1nnc(-c2cc3c(s2)-c2ccccc2CC3)o1`, which inhibition is on record?
A: 46.8%

Q: For `CCOC(=O)Nc1cccc(Nc2ccccc2)c1`, which inhibition is on record?
A: 59.8% (active)

Q: With `Cc1cc(Nc2ccccc2)nc2cc(O)ccc12` as the compound, how does the inhibition read?
A: 99.1% (active)

Q: Which inhibition does the source give for `COc1ccc(OCC(=O)NC(=S)N2CCCc3ccccc32)cc1` here?
A: 37.9%

Q: With `O=C(c1ccccc1)c1c2c(cc3sc4ccccc4[n+]13)-c1cccc3cccc-2c13` as the compound, how does the inhibition read?
A: 46.8%

Q: Which inhibition does the source give for `O=C1CC(c2ccccc2Cl)CC(O)=C1C=Nc1ccccc1` (stereo not given) here?
A: 61.9% (active)

Q: Which inhibition does the source give for `Fc1ccc(NC(=S)N2CCSC2c2cccs2)cc1` (stereo not given) here?
A: 25.8%

Q: Which inhibition does the source give for `O=C(O)C1CCN(C(=O)c2csc(-c3ccc4c(c3)CCO4)n2)CC1` here?
A: 38.6%

Q: For `Cc1ncc(S(=O)(=O)c2ccccc2)c(-c2ccccc2Cl)n1`, which inhibition is on record?
A: 7.65%

Q: For `CCCCCCCCNC(C)C(O)c1ccc(SC(C)C)cc1` (stereo not given), which inhibition is on record?
A: 38.9%

Q: Which inhibition does the source give for `Cc1ccc(C(=O)/C=C\C(=O)c2ccc(C)cc2)cc1` here?
A: 44.1%

Q: Which inhibition does the source give for `CCN(CC)c1ccc(/C=N/OC(C)C(=O)Nc2ccc(C)cc2)cc1` (stereo not given) here?
A: 53.4% (active)

Q: With `CC(=O)N1N=C(c2ccc3ccccc3c2)OC1(C)C` as the compound, how does the inhibition read?
A: 86.5% (active)

Q: For `Cc1ccc(Cl)cc1N1CCN(S(C)(=O)=O)CC1`, which inhibition is on record?
A: 33.1%

Q: For `O=c1oc2ccccc2nc1/C=C(O)/C=C/c1ccc(F)cc1`, which inhibition is on record?
A: 47.2%

Q: Which inhibition does the source give for `COc1ccccc1NC1=C(N2CCCCC2)C(=O)c2ccccc2C1=O` here?
A: 81.7% (active)

Q: For `Cc1cc(Br)ccc1OCCn1ccnc1`, which inhibition is on record?
A: 59.4% (active)

Q: For `O=C(c1ccccc1)c1ccc(OCC(O)CNC2CCCc3ccccc32)cc1` (stereo not given), which inhibition is on record?
A: 38.8%

Q: For `CCOc1ccccc1NC(=O)/C=C/C(N)=O`, which inhibition is on record?
A: 59.4% (active)

Q: Which inhibition does the source give for `CC(/C=N/NC(=O)CSc1ccccn1)=C\c1ccc(C(C)C)cc1` here?
A: 39%

Q: With `CCNc1ccc(Br)cc(C(=O)/C=C/c2c(Cl)cccc2Cl)c1=O` as the compound, how does the inhibition read?
A: 42.6%

Q: With `O=c1c(F)cn(C2CCCO2)c(=O)n1Cc1c(F)cccc1Cl` (stereo not given) as the compound, how does the inhibition read?
A: 33.2%

Q: Which inhibition does the source give for `Cc1cccc(Oc2nc(CN3CCOCC3)nc3sc4c(c23)CCCC4)c1` here?
A: 75.2% (active)

Q: For `COc1ccc(OC)c(/C=c2\sc3nc(-c4cccs4)nn3c2=O)c1`, which inhibition is on record?
A: 23.2%

Q: With `O=C(O)Cn1nc(-c2ccccc2)oc1=O` as the compound, how does the inhibition read?
A: 20.1%

Q: With `Cc1[nH]c2ccccc2c1C(=O)CSc1nc2ncc(Cl)cc2[nH]1` as the compound, how does the inhibition read?
A: 36.2%

Q: For `O=C(Nc1nc(-c2ccco2)c(-c2ccco2)s1)C1CCC1`, which inhibition is on record?
A: 45.5%

Q: With `CC(C)CC(=O)/C(=C\c1ccc(Cl)cc1Cl)n1cncn1` as the compound, how does the inhibition read?
A: 101% (active)

Q: With `CCn1c2ccccc2c2cc(NC(=O)c3ccc(C)c([N+](=O)[O-])c3)ccc21` as the compound, how does the inhibition read?
A: 45.8%

Q: For `COc1ccc(-c2noc(CCC(=O)N3CCC(C)CC3)n2)cc1`, which inhibition is on record?
A: 47.6%

Q: Which inhibition does the source give for `COc1ccc2c(c1)C1=NN(/C(C)=C/C(C)=O)C(c3ccc(F)cc3)C1CC2` (stereo not given) here?
A: 45.9%

Q: With `O=C1/C(=C\c2cccnc2)CN(Cc2ccccc2)C/C1=C\c1cccnc1` as the compound, how does the inhibition read?
A: 30.4%

Q: For `CCn1c(SCC(=O)Nc2ccc3c(c2)OCO3)nnc1-c1cnccn1`, which inhibition is on record?
A: 30.1%

Q: Which inhibition does the source give for `N/C(Cc1ccc([N+](=O)[O-])cc1)=N\OC(=O)c1ccccc1Br` here?
A: 71% (active)

Q: For `CCN(CC)S(=O)(=O)c1cccc(C(=O)N[C@H](C(=O)O)C(C)C)c1`, which inhibition is on record?
A: 45.6%

Q: Which inhibition does the source give for `CN(C)Cc1ccccc1COc1ccccc1` here?
A: 31.8%

Q: Which inhibition does the source give for `CCc1oc2ccccc2c1C(=O)CCN1CCCCC1` here?
A: 66.5% (active)

Q: For `CC(=O)Nc1ccc2nc(CN3CCC(CO)(CCc4ccccc4)CC3)ccc2c1`, which inhibition is on record?
A: 36.4%

Q: For `COC(=O)c1cccc(NC(=O)/C=C/c2ccc3c(c2)OCO3)c1`, which inhibition is on record?
A: 77.6% (active)

Q: For `CCC(C)NCCOc1cccc(Br)c1` (stereo not given), which inhibition is on record?
A: 39.6%

Q: Which inhibition does the source give for `COc1ccc(CN2CCNC(=O)C2CC(=O)N(Cc2nccn2C)C(C)C)c(OC)c1` (stereo not given) here?
A: 26.1%

Q: For `COc1ccc(/C=C2/CCc3ccccc3C2=O)cc1OC`, which inhibition is on record?
A: 61.4% (active)

Q: Which inhibition does the source give for `CC(NC(=O)/C(C#N)=C/c1ccc([N+](=O)[O-])o1)c1ccccc1` (stereo not given) here?
A: 36.7%

Q: Which inhibition does the source give for `COc1ccccc1NS(=O)(=O)c1ccc(NC(=O)Cc2cccs2)cc1` here?
A: 33.9%

Q: With `Cc1oc(C(=O)O)cc1COc1ccc2c3c(c(=O)oc2c1)CCC3` as the compound, how does the inhibition read?
A: 46.1%

Q: With `CCOC(=O)Nc1ccc2c(C)cc(=O)oc2c1` as the compound, how does the inhibition read?
A: 58.4% (active)

Q: Which inhibition does the source give for `CCCN(CCC)C(=O)Cn1c(=O)n(CCCCC(=O)NCc2ccco2)c(=O)c2ccccc21` here?
A: 49%

Q: Which inhibition does the source give for `Nc1ccc2c(c1)C/C(=C/c1ccco1)C2=O` here?
A: 21.8%

Q: Which inhibition does the source give for `Cc1ccc(N2C(=O)CC(Sc3ccccc3C(=O)O)C2=O)cc1` (stereo not given) here?
A: 26.1%

Q: Which inhibition does the source give for `O=C(Nc1ccc(Cl)c(Cl)c1)Oc1ccc(NC(=O)c2ccco2)cc1` here?
A: 54.6% (active)

Q: With `CCOc1ccc(C(=O)NC(=S)Nc2ccccc2N2CCCCC2)cc1[N+](=O)[O-]` as the compound, how does the inhibition read?
A: 62.5% (active)

Q: With `Cc1c(Cl)sn(-c2ccc(Cl)cc2)c1=O` as the compound, how does the inhibition read?
A: 84.5% (active)

Q: For `O=C1C=CC(=O)N1c1ccc(N2CCCCC2)cc1`, which inhibition is on record?
A: 68.2% (active)

Q: For `CCNc1c(C(=O)O)ccc2c1C(=O)c1ccccc1C2=O`, which inhibition is on record?
A: 39.5%

Q: Which inhibition does the source give for `CCSc1nnc(NC(=O)c2ccccc2)s1` here?
A: 85.4% (active)

Q: Which inhibition does the source give for `CC(C)(C)C(=O)NC1CCN(S(=O)(=O)c2ccc(C(F)(F)F)cc2)CC1` here?
A: 23.1%

Q: With `COC(=O)c1ccccc1NC(=O)CN1CCC(n2nnc3cc(F)ccc32)CC1` as the compound, how does the inhibition read?
A: 33.6%

Q: For `Cc1ccnc(NS(=O)(=O)c2ccc(NC(=O)CSc3nc(-c4ccccc4)cc(=O)[nH]3)cc2)n1`, which inhibition is on record?
A: 6.75%

Q: For `S=c1[nH]nc(-c2ccco2)n1/N=C/c1cccc(Cl)c1Cl`, which inhibition is on record?
A: 65.7% (active)

Q: For `O=C(CCc1nc2ccccc2s1)Nc1ccccc1`, which inhibition is on record?
A: 80.2% (active)

Q: For `CN(C)C(C)(C)C#CCC(c1ccccc1)c1ccccc1`, which inhibition is on record?
A: 55% (active)

Q: For `COc1cc2ccccc2c2c1CCCC2=O`, which inhibition is on record?
A: 30%

Q: For `COC(=O)N/N=C(\C)c1ccc2ccccc2c1OC(F)F`, which inhibition is on record?
A: 62.3% (active)

Q: With `O=C(CN1CCN(c2cccc(Cl)c2)CC1)Nc1ccc(S(=O)(=O)N2CCOCC2)cc1` as the compound, how does the inhibition read?
A: 33.4%
